Hits are enriched below; roughly 6.1% of the tested compounds scored in any of these assays.
VP16 counter: Gal4-VP16 reporter inhibition counter-screen | Drosophila S2 Gal4-VP16 UAS-luciferase, luminescence, 20 h | 310,000 compounds, 3.5% hits | Potency, µM (top dose mostly 53.6 µM), for the others: top-dose activity, negative = inhibition, usual class: inhibitors | AID 2546;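 further: Gal4-VP16 expression switched on by copper sulfate through the metallothionein promoter; on the % scale 0 is the no-effect control and ±100 the full control effect; nearly all actives have a fitted effect of over 50% in size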
ATXN2 expr inh: ATXN2 expression inhibition. HEK-293 ATXN2-luciferase reporter, luminescence, 24 h. Potency, µM (series often up to 57 µM), for the others: top-dose activity change, negative = inhibition, most hits filed as inhibitors. 360,000 compounds, 0.72% hits; further: on the % scale 0 is the no-effect control and ±100 the full control effect; nearly all actives have a fitted effect of over 55% in size
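qHTS (up to 57 uM final) was run with 24 h compound exposure of reporter cells at 37 °C. Each well was multiplexed: SteadyGlo luminescence measured ATXN2-luciferase expression after a fluorogenic Gly-Phe-AFC viability readout (25 uM final).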
RORgamma inh: blocks mouse ROR gamma transcriptional activity. Potency, µM (highest dose often 53.6 µM), for inactives: top-dose activity change, negative = inhibition, usual class: inhibitors. Drosophila S2 Gal4-RORgamma UAS-luciferase reporter, 20 h. P51450. 310,000 compounds, 5.4% hits; further: on the % scale 0 is the no-effect control and ±100 the full control effect; nearly all actives have a fitted effect of over 60% in size
Target sequence (P51450 whole entry, looked up, the tested form may be a part): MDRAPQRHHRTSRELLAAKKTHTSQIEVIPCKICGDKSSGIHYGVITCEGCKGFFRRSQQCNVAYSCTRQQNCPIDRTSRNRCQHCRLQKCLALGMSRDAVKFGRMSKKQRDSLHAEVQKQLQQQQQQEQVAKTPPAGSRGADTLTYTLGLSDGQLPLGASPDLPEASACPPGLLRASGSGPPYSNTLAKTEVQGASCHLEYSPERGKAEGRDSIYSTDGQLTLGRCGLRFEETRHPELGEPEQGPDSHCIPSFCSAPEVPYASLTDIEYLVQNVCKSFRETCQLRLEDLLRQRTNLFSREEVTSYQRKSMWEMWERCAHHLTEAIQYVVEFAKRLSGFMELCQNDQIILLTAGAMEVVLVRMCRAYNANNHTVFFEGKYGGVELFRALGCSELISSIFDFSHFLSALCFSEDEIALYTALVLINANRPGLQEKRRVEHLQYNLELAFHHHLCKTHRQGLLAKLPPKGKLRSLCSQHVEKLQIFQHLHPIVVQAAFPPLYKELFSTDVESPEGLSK
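Compounds are pin-transferred onto Drosophila Schneider cells expressing a copper-inducible Gal4–ROR gamma transactivation domain fusion. After 1 hr, copper sulfate is added to 700 uM final; luciferase is read 20 hr later.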
HepG2 tox: HepG2 cytotoxicity, counter-screen for TGF-b inhibitors; HepG2 CAGA-GFP viability, ATP luminescence, 18 h; 410,000 compounds, 0.76% hits; Potency, µM (highest dose often 46.1 µM), for inactives: at the highest dose activity change, negative = cytotoxicity, actives largely listed as cytotoxic; AID 588856
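HepG2 CAGA-GFP cells (1000/well, DMEM with 1% FBS) received compound, then TGF-beta at 500 pg/mL final, and were incubated 18 hours at 37 degrees C. Viability was read by CellTiter-Glo luminescence. Media-only wells were set as complete cell-killing and DMSO as no toxicity.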
ATXN viability: viability counter-screen for ATXN expression inhibitors | 400,000 compounds, 0.49% hits | Potency, µM (highest dose often 56.7 µM), most hits filed as cytotoxic | S2 cells (HEK-293 line with an ATXN2-luciferase reporter) viability, CellTiter-Fluor protease fluorescence, 24 h | AID 651635; further: nearly all actives have a fitted effect of over 40% in size
TGFb inhibitor: inhibitors of TGF-b signaling | HepG2 CAGA-GFP TGF-b/SMAD3 reporter, GFP fluorescence, 18 h; TGF-beta stimulated, 500 pg/mL final | Potency, µM (titrated, usually from 46.1 µM), inactives show at the top dose activity, negative = inhibition, usual class: inhibitors | 410,000 compounds, 1.2% hits; further: on the % scale 0 is the no-effect control and ±100 the full control effect; nearly all actives have a fitted effect of over 65% in size
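GFP signal (ex488/em500-530) from TGF-beta-stimulated HEPG2 CAGA-GFP cells, 500 pg/mL final, 18 h at 37 degrees C in DMEM plus 1% FBS, normalized to unstimulated and DMSO-stimulated controls.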
Starred values were filed as active, the others as inactive; i = inactive; ? = inconclusive; . = no result given; ! = not confirmed by another sample; [ ] = dose if it differs, or a comment. The call rests on the fitted dose curve; in most records, active means well fitted curve in the direction sought with a large enough effect; inconclusive means small, poorly fitted or top-dose-only effect, or another doubt; inactive means no such curve, though single readings can be large; an effect the other way counts as inactive or inconclusive. Potency means the concentration at half of the fitted maximal effect.

SMILES | VP16 counter | ATXN2 expr inh | RORgamma inh | HepG2 tox | ATXN viability | TGFb inhibitor
COc1ccc(NS(=O)(=O)c2ccc(NC(=O)c3ccc(CN4CCOCC4)cc3)cc2)cc1 | 3% | ? | 14µM* | 3% | i | -2%
Cc1ccc(OCC(=O)NNC(=S)NC(=O)C2CC2)c(C)c1 | -22% | . | 8.9µM* | . | . | .
Cc1nc2ccccc2n1CCc1nc2c3ccccc3nc(=S)n2[nH]1 | 10µM* | -6% | 3.5µM* | 0% | i | 7%
CCOc1ccc(NC(=O)C2CCC(CNS(=O)(=O)c3ccc(Br)s3)CC2)cc1 (stereo not given) | . | -11% | . | -3% | i | -19%
CCc1ccccc1NC(=S)N(CCN1CCCCC1)Cc1ccco1 | -7% | -13% | 11µM* | 11% | i | 6%
O=C(NNC(=O)c1ccccc1O)c1cccc(Br)c1 | -7% | . | 5µM* | -28% | ? | -1%
CC(C)Cc1ccc(C(C)C(N)=NCCc2ccccc2)cc1 (stereo not given) | -13% | ? | ? | 18µM* | ? | ?
Oc1cccc(-c2nc3ccccc3s2)c1 | 10µM* | 1% | ? | -7% | i | 2%
Cn1cc([N+](=O)[O-])c(C(=O)Nc2ccc(C(=O)N3CCCCC3)cc2)n1 | -5% | 15% | 17% | 8.9µM* | i | ?
CCCN1CCC(=O)N([C@H](COc2ccccc2)c2ccccc2)CC1 | -9% | 10% | -3% | -20% | i | ?
Cc1ccc(CNCc2ccccc2Cl)s1 | . | 9% | . | -15% | i | -1%
CCNC(=S)Nc1scc(-c2ccccc2)c1C(=O)OCC | 2.5µM* | 2% | 1.4µM* | -31% | i | ?
COc1ccc(C2CC(c3ccccc3)Nc3nc(NC(=O)c4cccs4)nn32)cc1 (stereo not given) | 5.6µM* | -1% | 2.8µM* | -4% | i | 23%
Cc1nn2c(-c3ccco3)ccnc2c1-c1ccc(Cl)cc1 | . | 16% | . | -28% | i | 21%
Cc1nn(C)c(C(=O)N/N=C/c2ccc(-c3ccccc3)cc2)c1Cl | 11µM* | -18% | 8.9µM* | -27% | ? | ?
COc1ccc(CNC(=S)Nc2ccc3nc(N4CCOCC4)cc(C)c3c2)cc1 | -93% | -15% | 10µM* | -19% | i | -11%
O=C(c1ccccc1)N1CCN(C(=O)c2ccc([N+](=O)[O-])cc2)CC1 | -1% | 5% | -11%[10 µM] | 8% | i | -2%
Fc1cccc(Cc2c(-c3ccco3)nc3ccc(Cl)cn23)c1 | . | -2% | . | -51% | . | ?
Cc1cccc(CC2SC(N)=NC2=O)c1 (stereo not given) | -2% | 6% | -2% | 2% | i | 11%
COC(=O)C1(C)C=CC2(CCCCC2)N1C(=O)c1ccccc1 (stereo not given) | -4% | . | 10µM* | . | . | .
Cc1cccc2sc(NC(=O)CNS(=O)(=O)c3ccc(Br)s3)nc12 | -27% | -17% | 11µM* | -38% | i | ?
S=C(Nc1ccc(Cl)cc1)N(CCCN1CCOCC1)Cc1cccs1 | 10% | -17% | 13µM* | 7% | i | 1%
Clc1ccc(-c2csc3ncnc(Sc4nnnn4-c4ccccc4)c23)cc1 | . | . | . | 6.3µM* | . | 6.3µM*
CC(C)c1c(C(=O)N(C)CC2CCCN(C)C2)cnn1-c1nccc(-c2cccs2)n1 (stereo not given) | . | . | . | . | i | .
CCc1noc(C)c1C(=O)Nc1nc2c(F)cc(F)cc2s1 | . | 2% | . | -5% | i | ?
SMILES | VP16 counter | ATXN2 expr inh | RORgamma inh | HepG2 tox | ATXN viability | TGFb inhibitor
CC(C)c1ccc(OCC(=O)NNC(=S)NC(=O)c2cccs2)c(Br)c1 | -1% | -27% | 13% | 41% | i | -5%
Cc1ccc2nc(-c3ccccc3)c(CN3CCSCC3)n2c1 | -5% | 5% | 16µM* | -12% | i | -21%
CCN(CC)S(=O)(=O)c1ccc(NC(=O)NCc2noc3ccc(C)cc23)cc1 | . | ? | . | -32% | ? | ?
COc1ccc(-c2noc(N3CCC(C(=O)Nc4ccc(C)c(F)c4)CC3)n2)cc1OC | . | 10% | . | -27% | i | 1%
CCN(CC)C(=S)NC(=O)c1ccc(F)cc1 | 2.8µM* | 3% | 0.79µM* | -1% | i | 2%
N=C1N(/N=C/c2ccccc2)C(=Nc2ccccc2)C(=S)N1c1ccccc1 | 5µM* | . | 4.5µM* | 1% | . | 0%
O=C(NC(=S)Nc1ccccn1)c1cncc(Br)c1 | 7.9µM* | 16% | 7.9µM* | -21% | i | 2%
Cc1ccc(CNC(=O)c2ccc([N+](=O)[O-])o2)cc1 | ? | 1% | -44% | 14µM* | ? | -18%
Cc1nnc(SCc2ccc(Cl)c(Cl)c2)s1 | 6% | 56% | 16% | 3% | i | 3%
CCc1ccc(NCc2cccn2-c2nnc(N3CCCCCC3)s2)cc1 | . | . | . | -41% | . | .
COc1ccc(OC)c(CCNC(=O)CS(=O)(=O)Cc2nc(-c3cccc(Cl)c3)oc2C)c1 | . | ? | . | -42% | ? | 16µM*
CCn1ncc(C2=NOC(C(=O)Nc3ccc(C)cc3)C2)c1C (stereo not given) | -10% | -29% | 22% | -6% | i | 4%
O=C(O)c1cccc(NC(=S)N/N=C/c2ccccc2OCc2cccc(Br)c2)c1 | -8% | 4% | 11µM* | -3% | ? | ?
Cc1ccc(C(=O)Nc2ncc(C)s2)o1 | -7% | 1% | ? | -52% | i | -4%
Cn1ccc2cc(S(=O)(=O)N3CCCN(C(=O)Nc4ccc(Br)cc4)CC3)ccc21 | . | -24% | . | -24% | i | -18%
C/C(=N\NC(=O)Cc1ccccc1)c1cccs1 | -1% | 4% | -2% | -2% | i | -2%
COc1ccc(CN2CC[C@H]3C=CC[C@@H](C(=O)NC4CCCCC4)[C@H]3C2=O)cc1OC | . | . | . | 56% | . | 0%
CCOc1ccc2nc(NC(=O)Nc3ccccc3)sc2c1 | ? | 74% | -45% | -16% | i | -4%

Assay outcomes as filed in PubChem.
